Most compounds without a hit are left out; they make up all but 8% or so of the library.
KB-3-1 tox: KB-3-1 parental cell cytotoxicity; Potency, µM (top dose mostly 46.1 µM), most hits filed as cytotoxic; actives 1.4% (n = 400,000); KB-3-1 viability, CellTiter-Glo ATP luminescence, 72 h; AID 1347075; also: nearly all actives have a fitted effect of over 60% in size
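KB-3-1 cells, DMEM (no phenol red) + 10% FBS; compound by pin transfer, 72 h, 37 °C. Readout: CellTiter-Glo luminescence after 10 min. Data normalized, curve-fitted.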
KB-V1 MDR tox: kills drug-selected multidrug resistant KB-V1 cells. KB-V1 MDR cells viability, CellTiter-Glo, 72 h. Potency, µM (series often up to 46.1 µM), hits mostly cytotoxic. actives 3.4% (n = 400,000). AID 1347076; also: nearly all actives have a fitted effect of over 60% in size
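Readout: CellTiter-Glo luminescence, 10 min after addition. Cells: KB-V1 MDR subline, 72 h at 37 degrees C with compound. Analysis: corrected, normalized data fitted to concentration-effect curves.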
HT1080NT lethal: kills 2HG-producing HT-1080-NT fibrosarcoma cells; HT-1080-NT fibrosarcoma viability, CellTiter-Glo ATP luminescence, 48 h; Potency, µM (series often up to 46.1 µM), usual class: cytotoxic; actives 1.6% (n = 360,000); AID 686970;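 also: NT is the 2HG producing partner of a matched IDH1 knockdown line; nearly all actives have a fitted effect of over 55% in size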
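Read-out is CellTiter-Glo luminescence after 10 minutes at room temperature, following 48 hours' compound treatment of HT-1080-NT cells (750 cells/well, RPMI, 5% FBS, 37 degrees C).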
HT1080 IDH1KD tx: kills HT-1080 cells with IDH1 knockdown; AID 686971; HT-1080 IDH1 knockdown viability, ATP luminescence, 48 h; Potency, µM (series often up to 46.1 µM), actives largely listed as cytotoxic; actives 2% (n = 360,000)
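CellTiter-Glo luminescence after 48 h compound exposure at 37 degrees C of IDH1-knockdown HT-1080 cells in 5% FBS RPMI. %Activity scaled between DMSO wells and cell-free media wells, with curves fitted and assigned curve classes.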
MCF10A rerep: DNA re-replication induction in MCF 10a cells | MCF 10A DNA re-replication, Hoechst nuclear intensity, 48 h | Potency, µM (doses to about 46.1 µM), most hits filed as activators | actives 2.9% (n = 350,000) | AID 624296; also: nearly all actives have a fitted effect of over 50% in size
SW480 rerep: induces DNA re-replication in SW480 colon adenocarcinoma cells; SW480 DNA re-replication, Hoechst DNA content imaging, 48 h; Potency, µM (series often up to 46.1 µM), actives largely listed as activators; actives 1.8% (n = 340,000); AID 624297; also: nearly all actives have a fitted effect of over 55% in size
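Image-based DNA-content assay: after two days of treatment, nuclei were labelled with the DNA dye Hoechst and imaged, and hits were compounds raising the count of nuclei showing high fluorescence intensity.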
Of the large screens only hits and unclear results are named; the others gave an inactive call; ! = not active in a repeat. Calls follow the shape of the dose curve; as a rule, active = well fitted curve in the direction sought with a large enough effect; inconclusive = small, poorly fitted or top-dose-only effect, or another doubt; inactive = no such curve, though single readings can be large; an effect the other way counts as inactive or inconclusive.

CCN(CC)S(=O)(=O)c1ccc(N2CCOCC2)c(NC(=O)c2cnccn2)c1	KB-V1 MDR tox inconclusive
Cc1cc(C)nc(N/N=C/c2ccccc2)n1	none
CC(=O)Nc1ccc(-c2ccnc3c2CC(C(=O)Nc2cccc(Oc4ccccc4)c2)O3)cc1 (stereo not drawn)	KB-3-1 tox inconclusive, KB-V1 MDR tox inconclusive, HT1080NT lethal inconclusive, HT1080 IDH1KD tx 15µM (no result: MCF10A rerep, SW480 rerep)
COc1ccccc1Cn1c(C)c(C(=O)NCc2cccc(C)c2)sc1=O	KB-V1 MDR tox inconclusive (no result: MCF10A rerep, SW480 rerep)
COC(=O)c1[nH]c2c(c1C)C(=O)CC(c1cc(OC)ccc1OC)C2 (stereo not drawn)	KB-3-1 tox 3.66µM, KB-V1 MDR tox 5.17µM, HT1080NT lethal inconclusive, HT1080 IDH1KD tx 20.6µM, MCF10A rerep 8.2µM, SW480 rerep inconclusive
CCCCCCC(=O)Nc1nc(C)c(-c2csc(Nc3ccc(Cl)cc3)n2)s1	KB-3-1 tox inconclusive, HT1080NT lethal 21µM, HT1080 IDH1KD tx inconclusive, MCF10A rerep inconclusive, SW480 rerep inconclusive
CCOc1ccccc1NC(=O)Nc1ccc2nc(N3CCN(C)CC3)cc(C)c2c1	KB-V1 MDR tox inconclusive (no result: HT1080NT lethal, HT1080 IDH1KD tx, MCF10A rerep, SW480 rerep)
O=Cc1c(NCc2ccco2)nc2ccccn2c1=O	none
CCCN(CCC)C(=O)Cn1c(=O)n(-c2cccc(OC)c2)c(=O)c2c3c(sc21)CCCC3	none (no result: HT1080NT lethal, HT1080 IDH1KD tx, MCF10A rerep, SW480 rerep)
CCC(C)c1ccccc1NC(=O)c1cc2cccc([N+](=O)[O-])c2[nH]1 (stereo not drawn)	HT1080NT lethal inconclusive, HT1080 IDH1KD tx 16µM, MCF10A rerep inconclusive
Cc1ccc(Cl)cc1N1CCN(C(=O)Cc2c(C(=O)O)c(C)cn2C)CC1	KB-V1 MDR tox inconclusive (no result: HT1080NT lethal, HT1080 IDH1KD tx, MCF10A rerep, SW480 rerep)
Cc1ccc2cc(C#N)c(SCC(=O)N3CCCc4ccccc43)nc2c1	none
COc1ccc(CN2C(=O)c3cccnc3C2Nc2ccc(OC)c(Cl)c2)cc1 (stereo not drawn)	KB-V1 MDR tox 15µM
CCC(c1nnnn1-c1ccc2c(c1)OCCO2)N1CCN(c2ccc(C)cc2)CC1 (stereo not drawn)	KB-3-1 tox 18µM (no result: MCF10A rerep, SW480 rerep)
CCCCCOC(=O)C1=C(C)NC(=O)NC1c1ccc(OC)cc1 (stereo not drawn)	KB-V1 MDR tox inconclusive
O=C(CN1CCN(S(=O)(=O)c2ccccc2)CC1)Nc1ccccc1C(=O)NC1CC1	KB-V1 MDR tox 6.5µM
CCN(Cc1nc2ccccc2c(=O)[nH]1)Cc1nc2cc(OC)c(OC)cc2c(=O)[nH]1	none
Cc1ccc(-n2nnnc2-c2cnc3cc4c(cc3c2C)OCO4)cc1	KB-V1 MDR tox 23.1µM
CCOc1ccccc1NC(=O)c1nc(S(=O)(=O)Cc2ccccc2)ncc1Cl	KB-3-1 tox inconclusive, KB-V1 MDR tox inconclusive, MCF10A rerep 4.11µM
CC1CCc2nc(NC(=O)CN3CCN(c4ccccc4)CC3)sc2C1 (stereo not drawn)	none
COc1ccc(Cl)cc1NC(=O)c1ccc2nc(Cc3ccccc3)oc2c1	none (no result: HT1080NT lethal, HT1080 IDH1KD tx, MCF10A rerep, SW480 rerep)
CC(C)C(=O)N1CCN(c2ccc(NC(=O)COc3ccccc3[N+](=O)[O-])cc2)CC1	KB-3-1 tox inconclusive, KB-V1 MDR tox 18.4µM, HT1080NT lethal inconclusive, HT1080 IDH1KD tx inconclusive, MCF10A rerep 20.6µM
Nc1ccc2nn(-c3cccc4ccccc34)nc2c1	MCF10A rerep 9.2µM, SW480 rerep 18µM
CCOc1ccc(N(CC(=O)Nc2cccc(F)c2)S(=O)(=O)c2c(C)noc2C)cc1	KB-3-1 tox 20.6µM, KB-V1 MDR tox inconclusive, HT1080NT lethal inconclusive, HT1080 IDH1KD tx inconclusive, MCF10A rerep inconclusive
O=C(Nc1ccc(Br)cc1)C1CCCN(S(=O)(=O)c2ccc(Br)s2)C1 (stereo not drawn)	none (no result: HT1080NT lethal, HT1080 IDH1KD tx, MCF10A rerep, SW480 rerep)

Screening data as filed in PubChem BioAssay.
